# Results taken from PubChem BioAssay (EPA / NIEHS).
# “And” between values parts separate entries of the source, which are not always exact repeats. Equal values may be shown once. Records with an inconclusive call do not appear. The source made the active and inactive calls. Rule for the calls, unless noted: active = hit-call score of the fitted dose curve at least 0.9, where 1 is the maximum; inconclusive = response in the unintended direction; inactive = score below 0.9.
# How the values were obtained:
# [1] = TAMU_HCS_1.5hr_SingleDonor1434_Cytotoxicity: Cytotoxicity Assessment using High-content Screening (HCS) Fluorescent Imaging for the Texas A&M University (TAMU) 1.5-hr Human Induced Pluripotent Stem Cell (iPSC)-derived Cardiotoxicity Assay (AID 2284234)
# Summary of the method: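 Nuclear counts from Hoechst 33342 imaging define cytotoxicity here, with EC10 (10% cell-count loss relative to DMSO) as point of departure. iPSC cardiomyocytes received 0.2-100 uM test chemical in 0.5% DMSO for 1.5 h at 37 C.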
# [2] = TAMU_PeakParms_SingleDonor1434_QT: Texas A&M University (TAMU) 1.5-hr Human Induced Pluripotent Stem Cell (iPSC)-derived Cardiomyocytes Calcium (Ca+2) Flux Assay for Cardiotoxicity: QT (decay-rise ratio) (AID 2284235)
# Protocol: TAMU_PeakParms is a cell-based, multiplexed-readout assay that uses iPSC-derived cardiomyocytes with measurements taken at 1.5 hours after chemical dosing in a microplate: 384-well plate.TAMU_PeakParms_SingleDonor1434_QT is a phenotype derived from the decay.rise.ratio.avg parameter and uses an EC05 as its POD (5% increase in decay/rise ratio, compared to controls). Decay.Rise.Ratio.Average measures as the average ratio between the rise time and the decay time of the calcium flux, using Fluorescence intensity as a functional reporter from Calcium (Ca+2) flux assay technology. Before modeling, data is preprocessed to remove data points where there is a cessation of beating (where peak.freq.avg equals 0) and data points after they develop of a severe notch phenotype in order to avoid capturing non monotonic effects related to an advanced pathology.Data from the assay component TAMU_PeakParms_SingleDonor1434_QT was analyzed into 1 assay endpoints. This assay endpoint, TAMU_PeakParms_SingleDonor1434_QT_Prolongation, was analyzed in the positive analysis fitting direction relative to DMSO as the negative control and baseline of activity. Using a type of functional reporter, gain-of-signal activity can be used to understand changes in the cardiac function. To generalize the intended target to other relatable targets, this assay endpoint is annotated to the cardiomyocyte function intended target family, where the subfamily is QT interval.
# Each test compound from the chemical master plates was transferred into new tissue culture-treated 384-well microplates using acoustic dispensing (Labcyte Echo 550, Beckman Coulter, Indianapolis, IN) in amounts that would result in 5x concentrations (1, 5, 50, 500 uM) in the working plate in a final volume of 50 uL. Chemicals were randomly divided into 16 separate 384-well plates for screening such that the outer-most wells were left empty (308 wells were used on each plate). Fifteen of the plates contained unique test chemicals (n = 65 chemicals, 4 concentrations, one replicate each), positive controls (n = 10 chemicals, one concentration, 3 replicates each), vehicle (0.5% DMSO, n = 12), and media-only (n = 6) wells. Plate 16 contained test chemicals (n = 54 chemicals, 4 concentrations, one replicate each), inter-plate replicates (n = 11 chemicals with replicates, 4 concentrations, one replicate each), and the same design of positive controls and vehicle- and media-only wells as other plates. These plates were stored at -80C until the day of the assay. On assay day, the 5x concentrated chemical working plate was prepared by adding 50 uL cardiomyocyte maintenance medium containing 2.5% v/v DMSO to each well of the microplates. Then, 12.5 uL of 5x concentrated test chemical solution was added to the test plate to yield final concentrations of 0.2, 1, 10, and 100 uM in 0.5% v/v DMSO using the liquid handling robotics of the FLIPR Tetra. FLIPR Tetra settings were optimized to mix and then transfer test chemicals to the microplate at height = 40 uL, speed = 1 uL/sec, and removal speed = 6 mm/sec, resulting in a total volume of 62.5 uL/well with 0.5% v/v DMSO in cardiomyocyte maintenance medium. Immediately after chemical transfer, cells were incubated 37C and 5% CO2 for 90 minutes. […]
# [3] = CCTE_Mundy_HCI_Cortical_NOG_BPCount: CCTE's Neurite Outgrowth Assay in rat cortical cells for Branch Point Count, Mundy Lab (AID 2284237; active = hit-call score of the fitted dose curve at least 0.9, where 1 is the maximum; inactive = score below 0.9;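 for AC50: branch points counted about two days after chemical exposure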)
# Summary of the method: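 Measured 50.33 h after dosing, this morphology endpoint uses rat primary cortical cultures labelled for betaIII-tubulin. Branch points are quantified by high-content imaging, with DMSO as negative control and baseline.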
# [4] = CCTE_Mundy_HCI_hNP1_Casp3_7: CCTE's Caspase-Glo 3/7 Assay in human neuroprogenitor cells for Apoptosis, Mundy Lab (AID 2284240; active = hit-call score of the fitted dose curve at least 0.9, where 1 is the maximum; inactive = score below 0.9)
# Summary of the method: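 Neuroepithelial-lineage stem cells from WA09 embryonic cells were treated with chemicals after 40–44 h of culture. Twenty-four hours later, caspase-3/7 activation was detected luminescently after a 30 min room-temperature reagent step, with DMSO as baseline.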
# [5] = CCTE_Mundy_HCI_hNP1_CellTiter: CCTE's Cell Titer-Glo 2 Assay in human neuroprogenitor cells for Viability, Mundy Lab (AID 2284241);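 for AC50: a hit is a drop in ATP luminescence versus DMSO meaning reduced viability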
# Summary of the method: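 Measures ATP content in human neural progenitors derived from WA09 embryonic cells. Read-out at 26.5 hours after dosing, with DMSO serving as the negative control and baseline.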
# [6] = CCTE_Mundy_HCI_Cortical_Synap_Neur_Matur_NeuronCount: CCTE's Synaptogenesis and Neurite Maturation Assay in rat cortical cells for Neuron Count, Mundy Lab (AID 2284242);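 for AC50: neuron number from Hoechst nuclei and MAP2 staining by high-content imaging; hits reduce neuron count versus DMSO baseline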
# Summary of the method: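 Cortical cells from rat are plated, treated with AraC at DIV 5, and exposed to test chemicals with a media change at DIV 7. At DIV 12 they are fixed and immunostained (MAP2, synaptophysin), and imaged neuron counts are compared against DMSO controls.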
# [7] = CCTE_Mundy_HCI_Cortical_NOG_NeuronCount: CCTE's Neurite Outgrowth Assay in rat cortical cells for Neuron Count, Mundy Lab (AID 2284236);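 note: neurons counted by imaging betaIII-tubulin and Hoechst stained cortical cells; cells exposed to compound for about 48 hours before fixation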
# Summary of the method: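 Read-out: neuron number by high-content imaging of betaIII-tubulin (Alexa Fluor-488) and Hoechst-labelled rat primary cortical cells.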
# [8] = read-out: Collagen I, COL1A1 (gene 1277); test: BSK_MyoF_CollagenI: BioMAP Diversity Plus: MyoF Assay for Collagen I Biomarker Activity (AID 2284238; active = hit-call score of the fitted dose curve at least 0.9, where 1 is the maximum; inactive = score below 0.9); settings: primary human lung fibroblasts
# Summary of the method: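 ELISA readout of Collagen I after 24 h chemical treatment of primary human lung fibroblast cultures; gain of signal scored relative to DMSO vehicle baseline.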
# [9] = read-out: Collagen III, COL3A1 (gene 1281); test: BSK_MyoF_CollagenIII: BioMAP Diversity Plus: MyoF Assay for Collagen III Biomarker Activity (AID 2284239; active = hit-call score of the fitted dose curve at least 0.9, where 1 is the maximum; inactive = score below 0.9); settings: primary human lung fibroblasts
# Summary of the method: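 Lung fibroblast culture; 24 h compound exposure; collagen III by ELISA; gain-of-signal fit vs DMSO baseline.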
# [10] = read-out: Interleukin 17F (IL17F), IL17F (gene 112744); test: BSK_BT_xIL17F: BioMAP Diversity Plus: BT Assay for Interleukin 17F (IL17F) Biomarker Activity (AID 2284243; active = hit-call score of the fitted dose curve at least 0.9, where 1 is the maximum; inactive = score below 0.9); settings: primary human B cells with PBMC
# Summary of the method: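 Secreted IL-17F, read on LumineX xMAP beads, was taken as the endpoint. Cultures combined human B cells and peripheral blood mononuclear cells, sampled 24 hours after dosing, with DMSO serving as negative control.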
structure (smiles),measurement,setting,value
C1=Cc2cccc3cccc1c23,outcome,[1],inactive
same,outcome,[2],inactive
OCCOCCO,outcome,[3],inactive
same,outcome,[4],inactive
same,outcome,[5],inactive
same,outcome,[6],inactive
Clc1ccc(C(c2ccc(Cl)cc2)C(Cl)(Cl)Cl)cc1,AC50,[1],50 µM (active)
same,outcome,[2],inactive
O=P(OCCCl)(OCCCl)OCCCl,outcome,[1],inactive
Nc1cc(Cl)cc(C(=O)O)c1Cl,outcome,[3],inactive
same,outcome,[4],inactive
same,outcome,[5],inactive
same,outcome,[6],inactive
COC(=O)Nc1nc2ccccc2[nH]1,outcome,[7],inactive
same,AC50,[3],3.98 µM (active)
same,AC50,[4],6.5 µM (active)
same,AC50,[5],9.91 µM (active)
same,outcome,[6],inactive
ClC1=C(Cl)C2(Cl)C3C(Cl)C=CC3C1(Cl)C2(Cl)Cl (stereo unspecified),AC50,[1],50 µM (active)
same,outcome,[2],inactive
same,AC50,[7],26.5 µM (active)
same,AC50,[3],12.2 µM (active)
same,AC50,[4],90.2 µM (active)
same,AC50,[5],13.4 µM (active)
same,AC50,[6],11.5 µM (active)
CCCCOC(=O)c1ccccc1C(=O)OCc1ccccc1,outcome,[7],inactive
same,outcome,[3],inactive
same,outcome,[4],inactive
same,AC50,[6],50.5 µM (active)
CCNS(=O)(=O)C(F)(F)C(F)(F)C(F)(F)C(F)(F)C(F)(F)C(F)(F)C(F)(F)C(F)(F)F,AC50,[8],50.6 µM (active) and 44.6 µM (active)
same,AC50,[9],44.1 µM (active) and 45 µM (active)
same,AC50,[10],21.4 µM (active) and 37.4 µM (active)
CN(C)[C@@H]1C(=O)C(C(N)=O)=C(O)[C@@]2(O)C(=O)C3=C(O)c4c(O)cccc4[C@@](C)(O)[C@H]3C[C@@H]12,outcome,[7],inactive
same,outcome,[3],inactive
same,outcome,[4],inactive
same,outcome,[5],inactive
[O-][Cl+]O,outcome,[7],inactive
same,outcome,[3],inactive
same,outcome,[4],inactive
same,outcome,[5],inactive
same,outcome,[6],inactive
CCCCCCCCn1sccc1=O,AC50,[1],7.87 µM (active)
CC(C)(C)C(O)(CCc1ccc(Cl)cc1)Cn1cncn1 (stereo unspecified),outcome,[1],inactive
same,AC50,[2],18.2 µM (active)
same,AC50,[3],0.162 µM (active)
same,AC50,[4],9.92 µM (active)
same,outcome,[5],inactive
same,outcome,[6],inactive
CC(C)COC(=O)c1ccccc1C(=O)OCC(C)C,outcome,[7],inactive
same,outcome,[3],inactive
same,outcome,[4],inactive
same,outcome,[5],inactive
same,AC50,[6],80.3 µM (active)
CNC(=O)Oc1cccc2c1OC(C)(C)C2,outcome,[7],inactive
same,outcome,[3],inactive
same,outcome,[4],inactive
same,outcome,[5],inactive
same,outcome,[6],inactive
c1ccc(N=Nc2ccccc2)cc1,outcome,[1],inactive
ClC1=C(Cl)[C@]2(Cl)[C@H]3[C@H]([C@@H]4C=C[C@H]3C4)[C@@]1(Cl)C2(Cl)Cl,AC50,[1],83 µM (active)
same,outcome,[2],inactive
CCC[CH2][Sn]([Cl])([CH2]CCC)[CH2]CCC,AC50,[7],0.079 µM (active)
same,AC50,[3],0.0886 µM (active)
same,AC50,[4],4.18 µM (active)
same,AC50,[5],0.335 µM (active)
same,AC50,[6],0.0308 µM (active)
COP(=S)(OC)SCN1C(=O)c2ccccc2C1=O,outcome,[7],inactive
same,outcome,[3],inactive
same,outcome,[4],inactive
same,outcome,[5],inactive
same,outcome,[6],inactive
